Screening data as filed in PubChem.
This excerpt belongs to a sample that is enriched for hits.
HTT ATP protect: protects HTT-Q103 PC12 cells, measured by ATP | PC12 HTT-Q103 induced, cytoprotection, ATP luminescence, 40 h | Potency, µM (highest dose often 56.4 µM), actives largely listed as activators | 230,000 compounds, 0.14% hits; further: nearly all actives have a fitted effect of over 45% in size
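Compounds were screened for protection of PC12 cells against cell death after tebufenozide induction (100 nM final) of mutant Huntingtin exon 1 (Q103) fused to GFP.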
Epigenetic derep: epigenetic control regulation, reporter derepression | Potency, µM (top dose mostly 53.9 µM), most hits filed as activators | 280,000 compounds, 0.2% hits | murine LDR cells, GFP reporter derepression, 30 h; further: nearly all actives have a fitted effect of over 60% in size
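Murine LDR cells bearing a silenced CMV-driven GFP reporter were exposed to compound for 30 h at 37 C. After PBS washes, GFP-positive cells (20-120 um objects) counted by laser-scanning microplate cytometry.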
HttQ103 aggreg: reduces HttQ103-GFP aggregates in PC12 cells | PC12 HttQ103-GFP aggregates, Acumen cytometry, 40 h | Potency, µM (top dose mostly 46.1 µM), usual class: inhibitors | 220,000 compounds, 1.1% hits | AID 1688; further: nearly all actives have a fitted effect of over 60% in size
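PC12 cells stably carrying ecdysone-inducible HTT exon 1 Q103–GFP were induced with tebufenozide (100 nM final) and treated with library compounds in titration. GFP aggregates in lysates were counted by laser scanning cytometry.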
PINK1 expr mod: changes PINK1 expression; PINK1 immunofluorescence, high-content cytometry, 24 h; 410,000 compounds, 0.2% hits; Potency, µM (top dose mostly 76.6 µM), hits mostly activators; active means well fitted activation curve with a large enough effect; inconclusive means small, poorly fitted or top-dose-only effect; cell line not stated here; further: nearly all actives have a fitted effect of over 65% in size
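PINK1 protein, normally rapidly degraded, was detected by immunofluorescence after 24 hour compound treatment of a stable cell line. Titration data (5 concentrations) came from laser-scanning cytometry, with CCCP-treated wells as controls.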
Large screens that a line does not name were inactive; ! = not active in a repeat. Unless noted, the call rests on the fitted dose curve; in most records, active means well fitted curve in the direction sought with a large enough effect; inconclusive means small, poorly fitted or top-dose-only effect, or another doubt; inactive means no such curve, though single readings can be large; an effect the other way counts as inactive or inconclusive.

Cc1cc(C)c2c(N)c(C(=O)N/N=C/c3cccs3)sc2n1	Epigenetic derep inconclusive, PINK1 expr mod 25µM
COc1cccc(CN(C)C(=O)c2csc3c2CCCC3)c1OC	none
COCCn1c(SCC(=O)NC(=O)NCc2ccccc2)nc2ccccc21	none
Cc1[nH]c2ccccc2c1SCCNC(=O)c1ccc(Br)o1	HttQ103 aggreg 25µM (no result: PINK1 expr mod)
O=C(CN1CCCc2ccccc21)N/N=C/c1ccccc1	none
O=C1CC(=O)N(CCc2ccccc2)C(=O)N1CCc1ccccc1	HttQ103 aggreg 0.4µM
Cc1ccc(NC(=S)NCc2ccc(S(N)(=O)=O)cc2)c(C)c1	none
C/C(=N\OCC(=O)Nc1ccc2c(c1)OCCO2)c1ccc2c(c1)OCCO2	HttQ103 aggreg 28µM
CC(C)c1[nH]nc2c1C(c1cccc(OC(=O)N3CCOCC3)c1)C(C#N)=C(N)O2 (centres undefined)	HttQ103 aggreg 3.16µM
O=C(c1ccccc1)N(Nc1ccccc1)c1ccccc1	none
CCOc1ccc(NC(=O)Cn2cc(C(=O)c3ccc(OCC)cc3)c(=O)c3cc4c(cc32)OCCO4)cc1	Epigenetic derep 20µM (no result: HTT ATP protect, HttQ103 aggreg)
O=C(N/N=C/c1ccccc1)c1c(O)c2ccccc2[nH]c1=O	HttQ103 aggreg 22µM, PINK1 expr mod 8.9µM
COc1nc(N(CC(N)=O)S(=O)(=O)c2ccccc2)nc(C)c1Cl	none
O=C(Nc1ccc2oc(-c3ccccc3)nc2c1)c1ccc2c(c1)OCCO2	PINK1 expr mod 13µM
CC(Sc1nnc(COc2ccc(Cl)cc2)o1)C(=O)Nc1ccc(N2CCOCC2)cc1 (centres undefined)	none (no result: HTT ATP protect, Epigenetic derep, HttQ103 aggreg)
O=C(CN1C(=O)CCC1=O)Nc1cccc(NC(=O)CN2C(=O)CCC2=O)c1	none
O=S(=O)(c1ccc(NC(=S)NC23CC4CC(CC(C4)C2)C3)cc1)N1CCCCC1	PINK1 expr mod 18µM (no result: HTT ATP protect, Epigenetic derep, HttQ103 aggreg)
Cc1ccc(-c2ccc(C(=O)Nc3cccc(F)c3)o2)c2ccccc12	Epigenetic derep inconclusive, HttQ103 aggreg 22µM (no result: HTT ATP protect)
CC1(C)Cc2c(sc3[nH]c(=S)n(Cc4ccccc4)c(=O)c23)CO1	HttQ103 aggreg 18µM
COc1cc([N+](=O)[O-])cc(/C=N/NC(=O)C(C)Nc2ccccc2C)c1O (centres undefined)	HttQ103 aggreg 13µM
CCn1c(Oc2ccccc2C)nc2c1c(=O)n(C)c(=O)n2C	none (no result: HTT ATP protect, Epigenetic derep, HttQ103 aggreg)
Cc1ccc(S(=O)(=O)NC(C)C(=O)NC2CCCCCC2)cc1 (centres undefined)	HttQ103 aggreg 0.891µM
CCCCN1C(=O)C2C(C(=O)Nc3cccc(OC)c3)C3C=CC2(O3)C1C(=O)NC1CCCCC1C (centres undefined)	none
O=C(NCCc1ccc(Cl)cc1)C1CCCN1C(=O)Nc1ccccc1 (centres undefined)	none (no result: HTT ATP protect, Epigenetic derep, HttQ103 aggreg)
CCCN1C(=O)/C(=C/c2ccncc2)SC1=S	none
CS(=O)(=O)Nc1ccccc1C(=O)Nc1cccc(Cl)c1	HttQ103 aggreg 11µM
COc1ccc(-c2cc(-c3ccccc3)nc(N)n2)c(O)c1	none (no result: HTT ATP protect, Epigenetic derep, HttQ103 aggreg)
CN1CCc2c(sc(NC(=O)CSc3ccc(F)cc3)c2-c2nc3ccccc3s2)C1	Epigenetic derep 3.2µM, PINK1 expr mod inconclusive (no result: HTT ATP protect, HttQ103 aggreg)
CC1CCCC(NC(=O)c2cccc(S(=O)(=O)N3CCCCC3)c2)C1C (centres undefined)	none (no result: HTT ATP protect, Epigenetic derep, HttQ103 aggreg)
COc1ccc(S(=O)(=O)Nc2ccc(N3CCOCC3)cc2)cc1	none (no result: HTT ATP protect, Epigenetic derep, HttQ103 aggreg)
Cc1cccc2c1NC1(CCCC1)CC2C (centres undefined)	PINK1 expr mod 45µM
CCCCNc1c(-c2ccc(OC)c(SC(C)CC)c2)nc2cc(C)ccn12 (centres undefined)	none (no result: HTT ATP protect, Epigenetic derep, HttQ103 aggreg)
CC(NCC(O)COc1ccc(S(=O)(=O)N2CCOCC2)cc1)c1ccccc1 (centres undefined)	HTT ATP protect 2.24µM
CCOC(=O)c1c(NC(=O)c2cc(=O)c3c(C)cc(C)cc3o2)sc2c1CCC2	PINK1 expr mod 31.6µM (no result: HTT ATP protect, HttQ103 aggreg)
COc1ccc(C(=O)c2ccccc2)c(O)c1	HttQ103 aggreg 11µM!
CCNc1ncc2nc(-c3cn(C)c4ccccc34)c(=O)n(Cc3ccc(F)cc3)c2n1	HTT ATP protect 25µM, PINK1 expr mod inconclusive (no result: Epigenetic derep, HttQ103 aggreg)
O=C(NC1CCCCC1)C(c1cccnc1)N(C(=O)CCl)c1ccccc1Cl (centres undefined)	HttQ103 aggreg inconclusive
CC(=O)c1cccc(NC(=O)NNC(=O)c2ccc(Cl)cc2Cl)c1	HttQ103 aggreg 11µM
O=C(NC1C/C(=N/O)c2cc3c(cc21)OCO3)C(F)(F)F (centres undefined)	HTT ATP protect 4µM, HttQ103 aggreg inconclusive
Cc1nc2ccc(NS(=O)(=O)c3ccc(Br)cc3)cc2s1	none (no result: HTT ATP protect, Epigenetic derep, HttQ103 aggreg)
O=C(OCCN1C(=O)c2cccc3c(N4CCOCC4)ccc(c23)C1=O)c1cccc(Cl)c1	Epigenetic derep 20µM, HttQ103 aggreg inconclusive
CC(OC(=O)c1cc2sccc2n1C)C(=O)NCC1CCCO1 (centres undefined)	PINK1 expr mod 10µM
C=CCCC(=O)Nc1nc(C)c(-c2csc(Nc3cc(OC)ccc3OC)n2)s1	HttQ103 aggreg 10µM
Cc1ccc([N+](=O)[O-])cc1N=Nc1c(-c2ccc([N+](=O)[O-])cc2)[nH]n(C(N)=S)c1=O	PINK1 expr mod 2.8µM (no result: HTT ATP protect)
O=C1CC(SCc2nc3ccccc3[nH]2)C(=O)N1c1ccc(F)c(Cl)c1 (centres undefined)	none (no result: PINK1 expr mod)
CC(=O)Nc1cccc(/C(C)=N/NC(=O)c2ccc(Cl)cc2Cl)c1	none (no result: HTT ATP protect, HttQ103 aggreg)
CCc1ccccc1NC(=O)Cn1c(=O)n(CCc2ccccc2)c(=O)c2ccccc21	none (no result: HTT ATP protect, HttQ103 aggreg)
COc1cc(OC)c(NS(=O)(=O)c2cc(C(=O)OC(C)C(=O)NC3CC3)c(Cl)cc2Cl)cc1Cl (centres undefined)	none
Nc1ncnc2nc(SCCN3CCCCC3)[nH]c12	HttQ103 aggreg inconclusive
COc1cccc(CNC(=O)CSc2n[nH]c(-c3ccccc3Cl)n2)c1	none (no result: HTT ATP protect, HttQ103 aggreg)
Cc1cccc(NC(=O)C2CC(O)CN2C(=O)Oc2ccccc2)c1 (centres undefined)	none (no result: HTT ATP protect, Epigenetic derep, HttQ103 aggreg)
N#C/C(=N\Nc1ccc(S(=O)(=O)N2CCOCC2)cc1)C(N)=S	none
COCCCNc1c2c3c(cccc3[nH]c1=O)C(=O)c1ccccc1-2	Epigenetic derep inconclusive, HttQ103 aggreg 10µM
O=C(CSc1ccc2ccccc2c1)Nc1ccncc1	PINK1 expr mod 12.6µM
O=c1c2ccccc2nc2n1-c1ccccc1CCC2	none
COC(=O)C1=C(COc2ccc(F)cc2)NC(=O)NC1c1ccc(C)cc1C (centres undefined)	PINK1 expr mod 11µM
Cc1ccc2[nH]c(=O)c(CN(Cc3ccccc3)Cc3nnnn3Cc3ccccc3)cc2c1	none (no result: HTT ATP protect, Epigenetic derep, HttQ103 aggreg)
O=C1CN(C(=O)c2cc3ccccc3oc2=O)C(c2ccc(F)cc2)c2cc(Br)ccc2N1 (centres undefined)	none (no result: HTT ATP protect)
O=C1c2ccccc2-n2c1nc1ccccc1c2=O	HttQ103 aggreg 11µM
Cn1cc(-c2nc3cnc(N4CCNCC4)nc3n(Cc3ccc(F)cc3)c2=O)c2ccccc21	none (no result: Epigenetic derep, HttQ103 aggreg)
CS(=O)(=O)Nc1cccc2cccnc12	HttQ103 aggreg inconclusive
